This passage reports sensor-assay potency score (higher = more potent) results from the OligoGym collection.
Further: reference of the scale not given here.

The target in one test is AGAP3. Briefly: pooled miR-30 sensor sort-seq; sequence = guide strand. Conditions: shRNA.
For TCGCAGTCGATACAAAAGCTGT, the sensor-assay potency score (higher = more potent) is -1.8.
On the same count and under the same terms, under TACTTCTTCTTCCACTCCTTGT stands -0.51; under ATTGGGTGCATCGCAGTCGATA, -1.38.
TTAAGCTCCGGTACGGAGCGGC: the sensor-assay potency score (higher = more potent) is -0.14.
The same measure, in the same setting: under TTGTACACCGTCTGGAAACTGA stands -0.718.
Still for that read-out and setting: under TTCATCTCGGATCAGCAGCAGG stands -1.26; under TACACAAACATAAATATTCCAA, -0.597.
Same read-out and setting: with TCTGCTGTCGTCGATAACCCGG the figure was -1.3; with TACCAGATGAGCAGCTGCGTGA, -0.56; with TGGAACTGAGTACCTCAGCTGG, -1.58.
In the case of ATACTTCTTCTTCCACTCCTTG, the sensor-assay potency score (higher = more potent) was -0.733.
On the same count and under the same terms, with TTCCCTGGCACTTTCACCGTTG the figure was -0.316.

In the next test the target is AGBL5. Described as above. The following applies: shRNA.
Consider TTTCAGCACAGTCTGGTCGGGT, for which the sensor-assay potency score (higher = more potent) is -0.447.
With TAGATTAGTAAGGCTGCTGTGC, the sensor-assay potency score (higher = more potent) is -0.537.
Turning to ATCTACACGAAGTCCATCCAGA, the sensor-assay potency score (higher = more potent) is -1.07.
Still for that read-out and setting: with TTCTTCTCTGAGAAATTGCAGC the figure was -0.823; with AATAGTTCCACAGTGTATCTGG, 0.759; with TTGCATTCAAGTGTGTAGCTGT, 0.765.
Still for that read-out and setting: with TTCCGTTTCAGCACAGTCTGGT the figure was 0.615.
On the same count and under the same terms, with TTTGGAAGCATGTCCATGCAGG the figure was -0.608.
Take TTGAAGACAAAGCTAGATGGAG: the sensor-assay potency score (higher = more potent) is -0.419.
Still for that read-out and setting: under TTTAGGGACAAAACAAACCTCA stands -0.454.
The same measure, in the same setting: under TTGTAGATTGCAACACGGCCGC stands -0.607.
As for TTGTAGTTGCATTCAAGTGTGT, the sensor-assay potency score (higher = more potent) stood at 0.25.
